In PubChem BioAssay (NCI):
Compounds without any hit were thinned out: in the full panel of roughly 79,000, 15% have a hit. Active and inactive are the calls of the source. Rule as the data show it: active = growth inhibition above about 70%; inactive = the rest.

Assays:
[1] = NCI Yeast Anticancer Drug Screen. Data for the rad50 strain (AID 155);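 also: 0% = growth of vehicle-only cultures of the same strain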; settings: S. cerevisiae rad50 strain growth inhibition, hits give high values
Method in brief: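 Compounds were tested on a yeast strain with an engineered DNA damage repair alteration; the reported value is growth inhibition normalised to vehicle treatment.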

[2] = NCI Yeast Anticancer Drug Screen. Data for the mec2-1 strain (AID 157); settings: S. cerevisiae mec2-1 strain, hits give high values
Method in brief: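 Compounds were applied to mec2-1 yeast cells. Their growth was then compared with that of vehicle-treated cultures to give growth inhibition.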

[3] = NCI Yeast Anticancer Drug Screen. Data for the sgs1 mgt1 strain (AID 161);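 also: 0% = growth of cultures given vehicle only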; settings: S. cerevisiae sgs1 mgt1 strain, hits give high values
Method in brief: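 Compounds are added to genetically altered yeast, and growth is compared with cultures given vehicle alone to give percent inhibition.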

[4] = NCI Yeast Anticancer Drug Screen. Data for the cln2 rad14 strain (AID 165);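 also: 0% = growth equal to vehicle treated cultures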; settings: S. cerevisiae cln2 rad14 strain, hits give high values
Method in brief: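 Strain: cln2 rad14 yeast, altered in cell cycle control and DNA damage repair. Read-out: growth inhibition vs vehicle.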

[5] = NCI Yeast Anticancer Drug Screen. Data for the bub3 strain (AID 167); settings: S. cerevisiae bub3 mutant strain, hits give high values
Method in brief: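 Growth of a checkpoint-deficient yeast mutant is measured after compound exposure. Values represent inhibition relative to vehicle.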

[6] = NCI Yeast Anticancer Drug Screen. Data for the mlh1 rad18 strain (AID 175); settings: S. cerevisiae mlh1 rad18 strain growth inhibition, hits give high values
Method in brief: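 A repair-deficient yeast strain is exposed to test compound, and growth is scored relative to vehicle-treated controls.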

[7] = at 5.0 µM (retest, dose inferred, filed as 0.5)
[8] = at 50.0 µM (retest, dose inferred, filed as 5.0)

Measured: growth inhibition

CC(=O)OC1CCC2(C)C3CCC4(C)C(CCC4(Br)C(=O)CBr)C3CC(Br)C2(Br)C1 (stereo not drawn)
inactive: [1]; [7] -1% | [1]; [8] 19% | [1]; at 50.0 µM 68.8% | [2]; [7] -5% | [2]; [8] 15% | [2]; at 50.0 µM 52.2% | [3]; [7] -5% | [3]; [8] 10% | [3]; at 50.0 µM 53.4% | [4]; [7] -2% | [4]; [8] 9% | [4]; at 50.0 µM 26.9% | [5]; [7] -3% | [5]; [8] 7% | [5]; at 50.0 µM 49.5% | [6]; [7] 3% | [6]; [8] -3%
active: [6]; at 50.0 µM 76.4%

O=c1[nH]c2c([N+](=O)[O-])cc(Cl)cc2nc1/C=C(\O)c1ccc(Cl)cc1
inactive: [1]; [7] -16% | [2]; [7] 20% | [3]; [7] -3% | [4]; [7] -27% | [4]; at 50.0 µM 65% | [5]; [7] 17% | [6]; [7] 13%
active: [1]; [8] 91% | [1]; at 50.0 µM 96.8% | [2]; [8] 87% | [2]; at 50.0 µM 95.3% | [3]; [8] 78% | [3]; at 50.0 µM 95.3% | [4]; [8] 83% | [5]; [8] 87% | [5]; at 50.0 µM 89.8% | [6]; [8] 95% | [6]; at 50.0 µM 97.2%

CCOC(=O)/C(C#N)=C/c1coc2cc(C)cc(C)c2c1=O
active: [1]; [8] 100% | [1]; at 50.0 µM 70.4% | [2]; [8] 97% | [2]; at 50.0 µM 90.4% | [3]; [8] 98% | [3]; at 50.0 µM 79.9% | [4]; [8] 89% | [4]; at 50.0 µM 89.3% | [5]; [8] 93% | [5]; at 50.0 µM 83% | [6]; [8] 98%
inactive: [1]; [7] 6% | [2]; [7] 2% | [3]; [7] -3% | [4]; [7] -2% | [5]; [7] -20% | [6]; [7] 15% | [6]; at 50.0 µM 65.8%

CC1(C)c2ccccc2-c2nc3ccccc3cc2C1Br (stereo not drawn)
active: [3]; at 50.0 µM 73.7% | [5]; at 50.0 µM 95% | [6]; at 50.0 µM 70.5%
inactive: [1]; [7] -1% | [1]; [8] 29% | [1]; at 50.0 µM 37.6% | [2]; [7] -4% | [2]; [8] 26% | [2]; at 50.0 µM 46.7% | [3]; [7] -4% | [3]; [8] 23% | [4]; [7] -22% | [4]; [8] 4% | [4]; at 50.0 µM 44.3% | [5]; [7] 2% | [5]; [8] 59% | [6]; [7] -1% | [6]; [8] 27%

CC1=CC(c2c(O)cc(O)c(C(=O)CCc3ccccc3)c2O)C(C(C)C)CC1 (stereo not drawn)
active: [1]; [8] 88% | [1]; at 50.0 µM 70.8% | [2]; [8] 85% | [2]; at 50.0 µM 83% | [3]; [8] 91% | [3]; at 50.0 µM 80% | [4]; [8] 87% | [4]; at 50.0 µM 79.2% | [5]; [8] 96% | [5]; at 50.0 µM 76% | [6]; [8] 76% | [6]; at 50.0 µM 82.2%
inactive: [1]; [7] 11% | [2]; [7] 10% | [3]; [7] 1% | [4]; [7] 3% | [5]; [7] 21% | [6]; [7] 8%

Cc1cc([N+](=O)[O-])c2nnnn2c1
inactive: [1]; [7] 5% | [1]; [8] 59% | [1]; at 50.0 µM -1.75% | [2]; [7] 2% | [2]; [8] 28% | [2]; at 50.0 µM 1.4% | [3]; [7] 0% | [3]; [8] 31% | [3]; at 50.0 µM -15.2% | [4]; [7] -1% | [4]; [8] 4% | [4]; at 50.0 µM -9.75% | [5]; [7] -1% | [5]; [8] 28% | [5]; at 50.0 µM 22.4% | [6]; [7] 7% | [6]; [8] 65% | [6]; at 50.0 µM 34%

CSC(C=P(c1ccccc1)(c1ccccc1)c1ccccc1)=Nc1ccccc1
inactive: [1]; [7] 58% | [2]; [7] 22% | [3]; [7] 23% | [4]; [7] 3% | [5]; [7] 16% | [6]; [7] 15%
active: [1]; [8] 98% | [1]; at 50.0 µM 96.8% | [2]; [8] 96% | [2]; at 50.0 µM 99% | [3]; [8] 98% | [3]; at 50.0 µM 95.5% | [4]; [8] 97% | [4]; at 50.0 µM 98.3% | [5]; [8] 97% | [5]; at 50.0 µM 98.2% | [6]; [8] 97% | [6]; at 50.0 µM 95.7%

O=S(=O)(Nc1ccccc1C(F)(F)F)c1ccc(F)cc1
active: [1]; at 50.0 µM 80.6% | [6]; [8] 83% | [6]; at 50.0 µM 80.2%
inactive: [1]; [7] -23% | [1]; [8] 49% | [2]; [7] 6% | [2]; [8] 59% | [2]; at 50.0 µM 46.5% | [3]; [7] -11% | [3]; [8] 43% | [3]; at 50.0 µM 56.4% | [4]; [7] -21% | [4]; [8] 69% | [4]; at 50.0 µM 33.4% | [5]; [7] -16% | [5]; [8] 61% | [5]; at 50.0 µM 35.4% | [6]; [7] -13%

CC1=C/C(=C(/c2ccc(O)c(C)c2)c2ccccc2C(=O)O)C=CC1=O
active: [1]; [8] 99% | [1]; at 50.0 µM 99% | [2]; [8] 99% | [2]; at 50.0 µM 99.5% | [3]; [8] 99% | [3]; at 50.0 µM 99.1% | [4]; [8] 98% | [4]; at 50.0 µM 99.1% | [5]; [8] 99% | [5]; at 50.0 µM 99.2% | [6]; [8] 99% | [6]; at 50.0 µM 99%
inactive: [1]; [7] -13% | [2]; [7] -3% | [3]; [7] -9% | [4]; [7] -28% | [5]; [7] -8% | [6]; [7] 6%

CCCCCCCCCCCCCCCCCc1nnc(N)o1
inactive: [1]; [7] 1% | [1]; [8] 24% | [1]; at 50.0 µM -11.8% | [2]; [7] 7% | [2]; [8] 33% | [2]; at 50.0 µM -0.5% | [3]; [7] 18% | [3]; [8] 51% | [3]; at 50.0 µM 19% | [4]; [7] 1% | [4]; [8] 36% | [4]; at 50.0 µM 45.6% | [5]; [7] 6% | [5]; [8] 40% | [5]; at 50.0 µM 11.2% | [6]; [7] 6% | [6]; [8] 25% | [6]; at 50.0 µM -3.6%

CCCOCCC#N
inactive: [1]; [7] 8% | [1]; [8] -2% | [1]; at 50.0 µM -11.6% | [2]; [7] 5% | [2]; [8] 0% | [2]; at 50.0 µM 7.45% | [3]; [7] -6% | [3]; [8] 1% | [3]; at 50.0 µM -8.1% | [4]; [7] 5% | [4]; [8] -2% | [4]; at 50.0 µM 40.9% | [5]; [7] 7% | [5]; [8] 13% | [5]; at 50.0 µM -1.65% | [6]; [7] 7% | [6]; [8] -1% | [6]; at 50.0 µM -17.9%
